Test results reported in ChEMBL document CHEMBL2218924, “A broad activity screen in support of a chemogenomic map for kinase signalling research and drug discovery” (Biochem J, 2013).

What was measured:
[1] = target: Tyrosine-protein kinase Yes (Homo sapiens) (UniProt P07947); details: at 1 µM
[2] = target: Tyrosine-protein kinase Yes (Homo sapiens) (UniProt P07947); details: at 10 µM
[3] = target: T1, Tyrosine-protein kinase ZAP-70 (Homo sapiens) (UniProt P43403); details: at 10 µM
T1 sequence (whole entry): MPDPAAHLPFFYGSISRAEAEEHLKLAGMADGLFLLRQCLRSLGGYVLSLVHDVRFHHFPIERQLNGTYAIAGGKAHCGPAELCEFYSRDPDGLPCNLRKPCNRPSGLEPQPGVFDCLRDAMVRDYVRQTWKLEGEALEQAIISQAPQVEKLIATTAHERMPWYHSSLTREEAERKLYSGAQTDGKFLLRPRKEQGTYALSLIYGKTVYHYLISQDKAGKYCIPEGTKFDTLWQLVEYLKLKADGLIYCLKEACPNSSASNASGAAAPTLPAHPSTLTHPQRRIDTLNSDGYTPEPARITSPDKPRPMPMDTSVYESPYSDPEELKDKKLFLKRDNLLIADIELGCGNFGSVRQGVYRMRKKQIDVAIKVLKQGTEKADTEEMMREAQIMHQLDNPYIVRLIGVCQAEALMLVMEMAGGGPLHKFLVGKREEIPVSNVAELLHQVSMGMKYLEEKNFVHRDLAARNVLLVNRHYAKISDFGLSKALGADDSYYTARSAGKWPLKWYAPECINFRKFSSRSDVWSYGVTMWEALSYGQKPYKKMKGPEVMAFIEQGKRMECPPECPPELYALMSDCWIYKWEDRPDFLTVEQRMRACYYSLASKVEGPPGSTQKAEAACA

[4] = target: RAF proto-oncogene serine/threonine-protein kinase (Homo sapiens) (UniProt P04049); details: at 1 µM
[5] = target: RAF proto-oncogene serine/threonine-protein kinase (Homo sapiens) (UniProt P04049); details: at 10 µM
[6] = target: Mast/stem cell growth factor receptor Kit (Homo sapiens) (UniProt P10721); details: at 1 µM
[7] = target: Mast/stem cell growth factor receptor Kit (Homo sapiens) (UniProt P10721); details: at 10 µM
[8] = target: T1, Tyrosine-protein kinase ZAP-70 (Homo sapiens); details: at 1 µM
[9] = target: Death-associated protein kinase 3 (Homo sapiens) (UniProt O43293); details: at 1 µM
[10] = target: Death-associated protein kinase 3 (Homo sapiens) (UniProt O43293); details: at 10 µM

Sequence of Death-associated protein kinase 3 (Homo sapiens) (O43293 whole entry, looked up): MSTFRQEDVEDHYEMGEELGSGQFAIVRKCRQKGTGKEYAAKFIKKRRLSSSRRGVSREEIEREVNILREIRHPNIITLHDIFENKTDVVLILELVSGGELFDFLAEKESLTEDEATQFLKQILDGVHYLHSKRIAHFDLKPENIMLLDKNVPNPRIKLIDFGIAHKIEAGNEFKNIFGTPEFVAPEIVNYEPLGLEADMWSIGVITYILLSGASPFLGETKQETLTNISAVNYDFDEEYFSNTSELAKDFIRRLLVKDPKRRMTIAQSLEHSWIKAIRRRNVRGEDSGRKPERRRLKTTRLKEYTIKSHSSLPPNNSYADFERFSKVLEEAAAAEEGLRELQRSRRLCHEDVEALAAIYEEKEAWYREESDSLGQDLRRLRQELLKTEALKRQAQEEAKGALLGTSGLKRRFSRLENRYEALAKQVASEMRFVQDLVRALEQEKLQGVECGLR
Sequence of Mast/stem cell growth factor receptor Kit (Homo sapiens) (P10721 whole entry): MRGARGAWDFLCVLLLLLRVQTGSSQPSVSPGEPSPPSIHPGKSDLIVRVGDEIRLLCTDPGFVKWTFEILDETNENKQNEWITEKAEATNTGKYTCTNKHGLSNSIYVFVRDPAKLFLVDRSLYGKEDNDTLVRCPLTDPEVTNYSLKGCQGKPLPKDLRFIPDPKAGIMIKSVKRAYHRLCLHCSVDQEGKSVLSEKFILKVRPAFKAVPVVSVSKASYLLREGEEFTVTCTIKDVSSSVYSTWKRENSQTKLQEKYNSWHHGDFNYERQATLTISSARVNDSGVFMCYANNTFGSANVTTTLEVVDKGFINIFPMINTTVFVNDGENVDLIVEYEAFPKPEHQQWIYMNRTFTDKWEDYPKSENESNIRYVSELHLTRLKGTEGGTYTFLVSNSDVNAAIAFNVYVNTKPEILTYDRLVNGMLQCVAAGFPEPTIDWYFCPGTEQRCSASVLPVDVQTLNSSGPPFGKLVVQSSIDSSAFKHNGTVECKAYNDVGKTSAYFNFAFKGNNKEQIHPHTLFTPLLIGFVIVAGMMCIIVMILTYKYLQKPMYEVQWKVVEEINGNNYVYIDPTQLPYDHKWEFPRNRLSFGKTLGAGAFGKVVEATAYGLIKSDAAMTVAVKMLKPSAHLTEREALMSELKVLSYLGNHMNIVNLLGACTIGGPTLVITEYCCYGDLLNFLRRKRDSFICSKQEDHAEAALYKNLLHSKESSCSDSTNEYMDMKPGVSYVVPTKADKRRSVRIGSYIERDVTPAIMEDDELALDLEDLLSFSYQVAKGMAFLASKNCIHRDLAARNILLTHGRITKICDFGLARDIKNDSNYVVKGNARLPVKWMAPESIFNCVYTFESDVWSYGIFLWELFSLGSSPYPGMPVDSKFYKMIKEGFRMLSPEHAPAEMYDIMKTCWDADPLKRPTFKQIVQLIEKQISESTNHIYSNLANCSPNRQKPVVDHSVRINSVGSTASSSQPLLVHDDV
Sequence of Tyrosine-protein kinase Yes (Homo sapiens) (P07947 2-543 limits assumed): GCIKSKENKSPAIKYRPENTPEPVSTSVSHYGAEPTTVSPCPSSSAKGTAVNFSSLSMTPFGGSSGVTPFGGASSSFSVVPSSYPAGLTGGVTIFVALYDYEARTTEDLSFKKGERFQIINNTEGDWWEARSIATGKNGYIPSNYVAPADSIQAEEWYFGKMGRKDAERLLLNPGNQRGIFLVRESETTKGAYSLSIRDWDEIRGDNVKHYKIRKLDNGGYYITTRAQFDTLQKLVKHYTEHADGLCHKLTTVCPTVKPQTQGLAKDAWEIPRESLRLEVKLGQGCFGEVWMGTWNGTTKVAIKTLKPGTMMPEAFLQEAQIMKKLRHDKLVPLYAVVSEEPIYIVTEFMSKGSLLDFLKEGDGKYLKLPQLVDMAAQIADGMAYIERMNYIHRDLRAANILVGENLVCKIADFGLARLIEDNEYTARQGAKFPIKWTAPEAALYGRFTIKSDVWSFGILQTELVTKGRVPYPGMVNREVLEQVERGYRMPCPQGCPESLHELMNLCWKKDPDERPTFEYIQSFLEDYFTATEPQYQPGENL
Sequence of RAF proto-oncogene serine/threonine-protein kinase (Homo sapiens) (P04049 whole entry): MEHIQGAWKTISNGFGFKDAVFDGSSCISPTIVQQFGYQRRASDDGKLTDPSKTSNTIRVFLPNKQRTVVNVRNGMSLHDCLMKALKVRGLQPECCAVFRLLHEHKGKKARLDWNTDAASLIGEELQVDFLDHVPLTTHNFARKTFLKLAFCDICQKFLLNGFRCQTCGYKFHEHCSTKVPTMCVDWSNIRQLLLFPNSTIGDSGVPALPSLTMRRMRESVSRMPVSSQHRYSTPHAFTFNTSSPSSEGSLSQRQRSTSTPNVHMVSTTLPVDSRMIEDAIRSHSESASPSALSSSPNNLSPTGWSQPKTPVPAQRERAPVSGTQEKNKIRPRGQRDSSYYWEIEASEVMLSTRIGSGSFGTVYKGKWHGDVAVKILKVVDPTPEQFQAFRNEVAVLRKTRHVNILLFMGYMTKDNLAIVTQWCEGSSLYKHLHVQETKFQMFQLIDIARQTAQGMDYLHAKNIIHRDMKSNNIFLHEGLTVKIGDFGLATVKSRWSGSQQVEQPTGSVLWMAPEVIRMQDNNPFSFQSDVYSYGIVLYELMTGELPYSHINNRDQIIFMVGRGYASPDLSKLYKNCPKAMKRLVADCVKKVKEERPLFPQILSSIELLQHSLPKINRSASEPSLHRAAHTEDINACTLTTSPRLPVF

For `c1cc(-c2cnn3cc(-c4ccc(OCCN5CCCCC5)cc4)cnc23)ccn1`, the residual activity [1] was 7%, the residual activity [2] was 0% and the residual activity [3] was 101%. For the same compound, the residual activity [4] was 82%, the residual activity [5] was 47% and the residual activity [6] was 5%. It also gave a residual activity [7] of 2%.

Compound `COC(=O)[C@@]1(O)C[C@H]2O[C@]1(C)n1c3ccccc3c3c4c(c5c6ccccc6n2c5c31)C(=O)NC4` has a residual activity [1] of 11%, a residual activity [2] of 1% and a residual activity [8] of 16%. For the same compound, the residual activity [3] was 2%, the residual activity [9] was 12% and the residual activity [10] was 2%. For the same compound, the residual activity [4] was 78%, the residual activity [5] was 69% and the residual activity [6] was 76%. It also gave a residual activity [7] of 20%.

With `Oc1ccc(Nc2nc(-c3ccc(Cl)cc3)cs2)cc1` the residual activity [3] was 130%.

For `Cn1c2ccccc2c2c3c(c4c5ccccc5n(CCC#N)c4c21)CNC3=O`, the residual activity [3] was 111%.

With `N/C(=N\[N+](=O)[O-])N/N=C\c1ccc(-c2cccc([N+](=O)[O-])c2)o1` the residual activity [2] was 100%, the residual activity [8] was 99% and the residual activity [3] was 100%. The residual activity [4] was 88% and the residual activity [5] was 80%.

`CCn1cnc2c(Nc3cccc(Cl)c3)nc(N[C@@H]3CCCC[C@@H]3N)nc21` gave a residual activity [1] of 7%, a residual activity [2] of 1% and a residual activity [8] of 93%. For the same compound, the residual activity [3] was 95%, the residual activity [10] was 55% and the residual activity [4] was 68%. It also gave a residual activity [5] of 23% and a residual activity [7] of 86%.

Work on `O=c1[nH]c2ccccc2n1C1CCN(Cc2ccc(-c3nc4cc5[nH]cnc5cc4nc3-c3ccccc3)cc2)CC1` yielded a residual activity [1] of 99%, a residual activity [2] of 73% and a residual activity [8] of 123%. For the same compound, the residual activity [3] was 98%, the residual activity [9] was 100% and the residual activity [10] was 95%. For the same compound, the residual activity [4] was 94%, the residual activity [5] was 109% and the residual activity [6] was 121%. The residual activity [7] was 87%.

With `O=C1NC(=O)c2cc(Nc3ccc(F)cc3)c(Nc3ccc(F)cc3)cc21` the residual activity [3] was 119%.

Work on `O=C(O)/C=C/c1cc(Br)c(Br)c(Br)c1Br` yielded a residual activity [3] of 82%.

For `O=C(Nc1ccc(Cl)cc1)c1ccccc1NCc1ccncc1`, the residual activity [3] was 142%.

Work on `O=C1NC(=O)c2c1c1c3ccccc3n3c1c1c2c2ccccc2n1C1CCC3O1` yielded a residual activity [8] of 132%, a residual activity [3] of 125% and a residual activity [9] of 80%. It also gave a residual activity [10] of 78%, a residual activity [4] of 77% and a residual activity [5] of 98%.

In the case of `O=[N+]([O-])/C=C/c1ccc2c(c1)OCO2`, the residual activity [1] is reported as 118%, the residual activity [2] is reported as 98% and the residual activity [8] is reported as 111%. It also gave a residual activity [3] of 127%, a residual activity [9] of 96% and a residual activity [10] of 128%. It also gave a residual activity [4] of 87%, a residual activity [5] of 101% and a residual activity [6] of 113%. The residual activity [7] was 99%.

`CCc1nc(-c2ccc(OC)cc2)[nH]c1-c1ccncc1` showed a residual activity [1] of 123%, a residual activity [2] of 101% and a residual activity [8] of 119%. The residual activity [3] was 121%, the residual activity [6] was 127% and the residual activity [7] was 104%.

Work on `CO[C@@H]1[C@H](N(C)C(=O)c2ccccc2)C[C@H]2O[C@]1(C)n1c3ccccc3c3c4c(c5c6ccccc6n2c5c31)C(=O)NC4` yielded a residual activity [3] of 60%.

`O=C1NC(=O)c2c1c1c3ccccc3[nH]c1n1cncc21` gave a residual activity [3] of 102%.

Compound `O=C1Nc2ccc(Cl)cc2/C1=C/c1cc(Cl)c(O)c(Cl)c1` has a residual activity [3] of 100%.

Compound `CO[C@H]1[C@@H](OC)C[C@H](C)[C@@H](OC)C2=CC(=O)C=C(NC(=O)/C(C)=C/C=C/[C@H](OC)[C@@H](OC(N)=O)/C(C)=C/[C@@H]1C)C2=O` has a residual activity [3] of 112%.

`Fc1ccc(-c2nc3n(c2-c2ccncc2)CCS3)cc1` gave a residual activity [3] of 124%.

`Cn1sc(=O)n(Cc2ccccc2)c1=O` was tested, and the residual activity [3] was 96%.

Compound `COc1cc2ncnc(Nc3cccc(Cl)c3)c2cc1OC` has a residual activity [3] of 125%.

Work on `O=Nc1c(-c2c(O)[nH]c3ccccc23)[nH]c2ccccc12` yielded a residual activity [3] of 91%.

In the case of `CN(C)c1ccc(/C=C2\C(=O)Nc3ccccc32)cc1`, the residual activity [3] is reported as 115%.

For `COc1cc2ncnc(Nc3ccc(OCc4ccccc4)cc3)c2cc1OC`, the residual activity [1] was 64%, the residual activity [2] was 39% and the residual activity [8] was 112%. For the same compound, the residual activity [3] was 107%, the residual activity [9] was 86% and the residual activity [10] was 104%. For the same compound, the residual activity [4] was 86%, the residual activity [5] was 96% and the residual activity [6] was 98%. The residual activity [7] was 29%.

In the case of `COc1ccc2c(c1)/C(=C/c1cnc[nH]1)C(=O)N2`, the residual activity [1] is reported as 96%, the residual activity [2] is reported as 19% and the residual activity [4] is reported as 75%. It also gave a residual activity [5] of 74%.

In the case of `CC(=O)O/N=C1\C(=C2\C(=O)Nc3cc(Br)ccc32)Nc2ccccc21`, the residual activity [3] is reported as 87%.

In the case of `COc1ccc2c(c[n+](C)c3c4cc5c(cc4ccc23)OCO5)c1OC`, the residual activity [2] is reported as 84%, the residual activity [8] is reported as 119% and the residual activity [3] is reported as 95%. It also gave a residual activity [9] of 94%, a residual activity [6] of 123% and a residual activity [7] of 95%.

Work on `O=C1c2ccccc2-c2nc3nnnn3nc21` yielded a residual activity [8] of 111%, a residual activity [3] of 120% and a residual activity [10] of 114%. The residual activity [5] was 101%.

Compound `C[S+]([O-])c1ccc(-c2nc(-c3ccc(F)cc3)c(-c3ccncc3)[nH]2)cc1` (stereo not given) has a residual activity [2] of 45%, a residual activity [8] of 124% and a residual activity [3] of 130%. The residual activity [9] was 98%, the residual activity [10] was 100% and the residual activity [4] was 17%. The residual activity [5] was 3%, the residual activity [6] was 119% and the residual activity [7] was 102%.

Work on `COc1cc(OC)c(/C=C2\C(=O)Nc3ccccc32)c(OC)c1` yielded a residual activity [2] of 78%, a residual activity [8] of 90% and a residual activity [3] of 82%. The residual activity [10] was 96%, the residual activity [4] was 67% and the residual activity [5] was 67%. For the same compound, the residual activity [6] was 98% and the residual activity [7] was 105%.

With `O=C1NC(=O)C(c2cn(CCCn3ccnc3)c3ccccc23)=C1Nc1ccccc1` the residual activity [3] was 118%.

`O=C1Nc2ccc3ncsc3c2/C1=C/c1c[nH]cn1` gave a residual activity [1] of 52%, a residual activity [2] of 9% and a residual activity [8] of 102%. It also gave a residual activity [3] of 101%, a residual activity [9] of 68% and a residual activity [10] of 50%. For the same compound, the residual activity [4] was 48%, the residual activity [5] was 35% and the residual activity [6] was 25%. The residual activity [7] was 4%.

In the case of `Cc1cc2ncc(-c3ccccc3)nc2cc1C`, the residual activity [3] is reported as 98%.
